HCMV inh: inhibitors of human cytomegalovirus; 4.5% of 410,000 active; activity change, negative = inhibition, % at 57.5 µM; HFF cells, HCMV-luciferase reporter, 72 h; hits give low values; AID 1259415; in the data active = activity change below about -60%; inconclusive = no clear call, values can overlap the other calls; inactive = above about -39%; note: % is set by controls: 0 for no effect and ±100 for the full control effect
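Screen run at 2 compound doses on HFFs infected with reporter HCMV, MOI 1 PFU/cell. Luciferase activity from cell lysates at 72 h post infection gave inhibition relative to buffer-only and Salinomycin wells.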
Shiga toxin inh: blocks Shiga toxin action in Vero cells. Vero cells, Shiga toxin protein synthesis inhibition reporter. 9.2% of 290,000 active. inhibition, % at 38.7 µM; in the data active = inhibition mostly above about 28%, no sharp cut-off; inactive = mostly below about 43%; note: 0% is about no effect
Cycloheximide cs: affects cycloheximide protein synthesis inhibition readout, counter-screen; max response, %; cell reporter, cycloheximide protein synthesis inhibition counterscreen; 12% of 300,000 active; in the data active = max response mostly above about 13%, no sharp cut-off; inactive = mostly below about 14%; note: read at 38.3 µM for the half of the compounds with a filed dose; 0% is about no effect
Pf growth 48h: P. falciparum growth inhibition at 48 hours (one generation); P. falciparum luciferase growth in erythrocytes, 48 h; Potency, µM (series often up to 28.7 µM), for the others: at the top dose activity change, negative = inhibition, usual class: inhibitors; 5.9% of 310,000 active; AID 504832; note: potency is the fitted concentration of half-maximal effect; % is set by controls: 0 for no effect and ±100 for the full control effect
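Luciferase-expressing P. falciparum in infected erythrocytes (2% hematocrit, 0.1% parasitemia final) in RPMI 1640/0.5% Albumax were exposed to compound for 48 hours at 37 C, 5% CO2; growth read as luminescence.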
Pf growth 96h: inhibits malaria parasite growth, 96 h | AID 504834 | 6.9% of 320,000 active | Potency, µM (titrated, usually from 28.7 µM), without a hit: at the highest dose activity change, negative = inhibition, actives largely listed as inhibitors | P. falciparum luciferase reporter growth, 96 h; note: potency is the fitted concentration of half-maximal effect; % is set by controls: 0 for no effect and ±100 for the full control effect
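Parasite growth measured via integrated firefly luciferase reporter in P. falciparum. Infected erythrocytes at 2% hematocrit, 0.05% parasitemia final were treated 96 hours at 37 C under 5% CO2, and luminescence was read.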
HCV inhibitor: HCV inhibition; Huh7.5.1 HCVcc-Cre infection, luciferase reporter, 44 h; 3.4% of 340,000 active; AID 651820; Potency, µM (titrated, usually from 41.8 µM), without a hit: top-dose activity change, negative = inhibition, actives largely listed as inhibitors; note: potency is the fitted concentration of half-maximal effect; % is set by controls: 0 for no effect and ±100 for the full control effect
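A cell-based infection assay in which seeded cells (1,000 per well) receive test compound after 4 h, are inoculated with HCVcc-Cre at approximately 0.5 moi, and are incubated 44 h before luminescence detection.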
An asterisk follows results filed as active; [ ] = another dose, or the depositor's remark. Most compounds without a hit are left out; they make up all but 21% or so of the library. Unless noted, calls come from the whole dose curve; as a rule, active = well fitted inhibition curve with a large enough effect; inconclusive = small, poorly fitted or top-dose-only effect, or another doubt; inactive = no such curve, though single readings can be large or run the other way.

Results for CC1ON=C(c2ccc(F)cc2)NC1=O (stereo unspecified) ?
HCMV inh: 1

Results for CCOC(=O)[C@H]1[C@H]2COc3ccc(Cl)cc3[C@@H]2N2C(=O)c3ccc(Cl)cc3NC(=O)[C@@]12C ?
HCMV inh: -7; Pf growth 48h: 10µM*; Pf growth 96h: 13µM*; HCV inhibitor: 2%

What do the screens show for `COc1ccc(S(=O)(=O)NCc2ccco2)cc1N(C)S(=O)(=O)c1ccccc1`?
HCMV inh: inconclusive; Shiga toxin inh: 51*; Cycloheximide cs: 33*; Pf growth 48h: -5%; Pf growth 96h: inconclusive; HCV inhibitor: -8%

What do the screens show for `COc1ccc2c(c1)c(C(C)=O)c(C)n2-c1ccc(C(C)=O)cc1`?
HCMV inh: -74*; Shiga toxin inh: -7; Cycloheximide cs: -3; Pf growth 48h: inconclusive; Pf growth 96h: 2%; HCV inhibitor: 8%

Results for COc1ccc(NC(=O)CCSc2ccc(F)cc2)cc1 ?
HCMV inh: -27; Shiga toxin inh: 57*; Cycloheximide cs: 34*; Pf growth 48h: 202%; Pf growth 96h: 75%; HCV inhibitor: -7%

Results for NC(=O)c1cc(S(=O)(=O)N2CCCC2)ccc1OCCOc1ccccc1F ?
HCMV inh: -2; Pf growth 48h: inconclusive; Pf growth 96h: 4%; HCV inhibitor: 23%

Results for CCn1nnnc1SCC(=O)Nc1ccc(F)cc1 ?
HCMV inh: 5; Shiga toxin inh: 23; Cycloheximide cs: 20; Pf growth 48h: 45%; Pf growth 96h: 6%; HCV inhibitor: 8%

What do the screens show for `COc1cc(NC(=O)CN(C)CCOc2ccccc2)c(C)cc1[N+](=O)[O-]`?
HCMV inh: inconclusive; Shiga toxin inh: -5; Cycloheximide cs: -1; Pf growth 48h: 12µM*; Pf growth 96h: inconclusive; HCV inhibitor: -27%

Results for CCN(CC)CCCNC(=S)N(Cc1cccs1)Cc1cc2cc3c(cc2[nH]c1=O)OCCO3 ?
HCMV inh: -104*; Shiga toxin inh: 8; Cycloheximide cs: -6; Pf growth 48h: inconclusive; Pf growth 96h: inconclusive; HCV inhibitor: -7%

Results for CCN(CC)c1cc(C)c(C#N)c2nc3ccccc3n12 ?
HCMV inh: -2; Shiga toxin inh: -4; Cycloheximide cs: -2; Pf growth 48h: 5.9µM*; Pf growth 96h: inconclusive; HCV inhibitor: -26%

Results for O=C(O)c1cccc(-c2nnn(Cc3ccccc3Cl)n2)c1 ?
HCMV inh: 117; Shiga toxin inh: 96*; Cycloheximide cs: 41*; Pf growth 48h: inactive; Pf growth 96h: inactive; HCV inhibitor: 17%

Results for COc1ccc(-c2nc(NC(=O)CCNC(=O)c3ccco3)sc2C)cc1 ?
HCMV inh: -21; Shiga toxin inh: -1; Cycloheximide cs: 11; Pf growth 48h: -27%; Pf growth 96h: inconclusive; HCV inhibitor: inconclusive

Results for O=S(=O)(c1ccc(F)cc1)N1CCN(c2nc(-c3ccccc3)nc3cc(Cl)ccc23)CC1 ?
Shiga toxin inh: -3; Cycloheximide cs: -1

Results for CCCCOC(=O)c1ccc(NC(=O)c2sc3nc(C)cc(C)c3c2N)cc1 ?
HCMV inh: -29

Results for CCOC(=O)c1c(NC(=O)c2ccc(S(=O)(=O)N(CC(C)C)CC(C)C)cc2)sc2c1CCN(CC)C2 ?
HCMV inh: -30

What do the screens show for `Cc1ccccc1C(=O)OCC(=O)N(C)c1ccccc1`?
HCMV inh: 17; Shiga toxin inh: 31; Cycloheximide cs: 24*; Pf growth 48h: -2%; Pf growth 96h: 42%; HCV inhibitor: -17%

Results for CCOC(=O)c1sc2nc(C)cc(C)c2c1N ?
HCMV inh: 31; Shiga toxin inh: 78*; Cycloheximide cs: 50*; Pf growth 48h: -29%; Pf growth 96h: inconclusive; HCV inhibitor: inconclusive

How did COCC(C)NC(=O)c1ccc(CN2CCc3ccccc3C2)cc1 (stereo unspecified) do in these assays?
HCMV inh: -23; Shiga toxin inh: -6; Cycloheximide cs: 4; Pf growth 48h: 0%; Pf growth 96h: -2%; HCV inhibitor: -4%

How did C=CCc1c(C)nc(-c2ccccc2)nc1Nc1ccc(O)cc1 do in these assays?
HCMV inh: -29; Shiga toxin inh: -14; Cycloheximide cs: 0; Pf growth 48h: 12%; Pf growth 96h: inconclusive; HCV inhibitor: inconclusive

How did CCc1ccc(C(=O)N/N=C/c2ccc(Cl)cc2Cl)nc1 do in these assays?
Shiga toxin inh: 24; Cycloheximide cs: 18*; Pf growth 48h: 67%; Pf growth 96h: 25%; HCV inhibitor: -19%

What do the screens show for `O=C1c2oc3ccc(F)cc3c(=O)c2C(c2cccc([N+](=O)[O-])c2)N1CCCN1CCOCC1` (stereo unspecified)?
HCMV inh: 1

Results for COc1ccccc1-c1nc2c(c(SCc3cc(C)ccc3C)n1)Cc1c(CO)cnc(C)c1O2 ?
HCMV inh: 5

Results for O=C(CSc1nc2ccccc2c(=O)n1-c1ccc(F)c(Cl)c1)Nc1ccc2c(c1)CCC2 ?
HCMV inh: -28

Results for CCCCCCCNC(=O)COc1ccc2c(c1)C(=O)CC(C)(C)O2 ?
HCMV inh: -6; Shiga toxin inh: -5; Cycloheximide cs: -1; Pf growth 96h: inconclusive; HCV inhibitor: -2%

What do the screens show for `O=C1C=C(c2c(O)ccc3ccccc23)c2ccccc2C1=O`?
HCMV inh: -97*; HCV inhibitor: inconclusive

How did Cc1cc([N+](=O)[O-])ccc1NC(=O)c1cc2ccccc2o1 do in these assays?
HCMV inh: 7; Shiga toxin inh: 168*; Cycloheximide cs: 30*; Pf growth 48h: 107%; Pf growth 96h: 9%; HCV inhibitor: 1%

Results for Cc1cccc(NC(=O)C2CC2c2ccccc2)c1C (stereo unspecified) ?
HCMV inh: -37; Cycloheximide cs: 7; Pf growth 48h: 0%; Pf growth 96h: 57%; HCV inhibitor: -19%

How did Cc1ccc(NC(=O)c2cccnc2)cc1S(=O)(=O)N(C)C do in these assays?
HCMV inh: 28; Shiga toxin inh: 23; Cycloheximide cs: 12; Pf growth 48h: -29%; Pf growth 96h: 9%; HCV inhibitor: 15%

Results for Cc1ccc(CSc2nc3c(c(SCC(=O)O)n2)CCCC3)cc1 ?
HCMV inh: -34; Shiga toxin inh: -8; Cycloheximide cs: -3; Pf growth 48h: 7%; Pf growth 96h: -9%; HCV inhibitor: 12%

Results for Cc1ccc(S(=O)(=O)N2CCN(C(=O)n3ccnc3)CC2)cc1 ?
HCMV inh: 16; Pf growth 48h: inconclusive; Pf growth 96h: 7.4µM*; HCV inhibitor: 4%

Results for O=C(OCc1cc(=O)n2cc(Br)ccc2n1)C1COc2ccccc2O1 (stereo unspecified) ?
HCMV inh: -65*; Shiga toxin inh: -2; Cycloheximide cs: -1; Pf growth 48h: -1%; Pf growth 96h: 50%; HCV inhibitor: 13%

What do the screens show for `O=C1CCCC(=O)C1C(=O)C1CCN(S(=O)(=O)c2ccccc2)CC1`?
HCMV inh: -23; Shiga toxin inh: -9; Cycloheximide cs: -4; Pf growth 48h: -6%; Pf growth 96h: 9%; HCV inhibitor: -2%

Assay outcomes: PubChem, National Center for Advancing Translational Sciences (NCATS)
